Measured values reported in PubChem BioAssay (NCI).
Compounds without any hit were thinned out: in the full panel of roughly 83,000, 20% have a hit.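 Note: values are percent growth. 100 is the growth of untreated cells, values between 100 and 0 indicate rising inhibition; between -100 and 0 indicates cell death.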 Unmarked numbers belong to inactive results. The source made the active and inactive calls. How the source made its calls: active means growth percent below 10; inactive means the rest.

How the values were obtained:
Experiment in all cases: NCI-60 one-dose screen, 48 h (100 = growth as untreated, 0 = no growth, -100 = all killed)
Conditions in all cases: 10 µM unless noted
[1] = tested on: DU-145 prostate
[2] = tested on: K-562 leukemia
[3] = tested on: MALME-3M melanoma
[4] = tested on: MDA-MB-231 breast
[5] = tested on: RXF 393 renal
[6] = tested on: SF-268 CNS
[7] = tested on: SF-295 CNS
[8] = tested on: SF-539 CNS
[9] = tested on: UACC-257 melanoma
[10] = tested on: M14 melanoma
[11] = tested on: HCT-15 colon
[12] = tested on: HT29 colon
[13] = tested on: SNB-75 CNS
[14] = tested on: SNB-19 CNS
[15] = tested on: U251 CNS
[16] = tested on: PC-3 prostate
[17] = tested on: SK-MEL-5 melanoma
[18] = tested on: UACC-62 melanoma
[19] = tested on: LOX IMVI melanoma
[20] = tested on: SK-MEL-28 melanoma

Compound	growth [1]	growth [2]	growth [3]	growth [4]	growth [5]	growth [6]	growth [7]	growth [8]	growth [9]	growth [10]	growth [11]	growth [12]	growth [13]	growth [14]	growth [15]	growth [16]	growth [17]	growth [18]	growth [19]	growth [20]
Cc1c(C(=O)NCCN2CCOCC2)cn2ncnc(Oc3ccc(NC(=O)Nc4ccc(Cl)c(C(F)(F)F)c4)cc3)c12	42.3%	4.96% (active)	-4.42% (active)	7.21% (active)	-26.8% (active)	29%	-29.3% (active)	-2.93% (active)	24.3%	3.71% (active)	21.8%	7.93% (active)	22.4%	20%	14.5%	11.4%	6.48% (active)	14.8%	-50.5% (active)	16.1%
C[N+]1=C(/C=C/c2ccc(O)c3ncccc23)C(C)(C)c2ccccc21	85.2%	16.5%	115%	64.6%	32.5%	81.8%	72.9%	25.9%	85.3%	67.5%	25%	96.9%	30.8%	27.9%	17.1%	71.2%	1.13% (active)	39.2%	40.4%	51.5%
O=C(Cc1ccc(F)c(Cl)c1)Nc1cc(C2(C(F)(F)F)CC2)nn1CC1CCCCC1	20.9%	11.1%	-24.1% (active)	-60.3% (active)	-28.7% (active)	9.97% (active)	1.21% (active)	8.62% (active)	-9.88% (active)	17.1%	5.75% (active)	8.71% (active)	-8.19% (active)	14.7%	1.68% (active)	0.348% (active)	-74.5% (active)	0.508% (active)	11.6%	19.7%
O=c1c2cccc(Cl)c2sc2c(NCCCNCCO)nc3ccccc3c12	13.9%	-48.1% (active)	77.8%	-25.3% (active)	50.3%	42.1%	73.9%	27.4%	97%	-72.7% (active)	-24.3% (active)	-51.7% (active)	51.9%	45.7%	10.8%	41.8%	81.8%	66.2%	-93.1% (active)	72.1%
CCCCNC(=O)Oc1ccc(/C(=C(\C)c2ccc(Cl)cc2)c2ccc(OCCN(CC)CC)cc2)cc1	81.7%	8.22% (active)	65.1%	70.2%	79.4%	65.5%	85.2%	71.7%	-1.69% (active)	22.6%	19.5%	-10.2% (active)	64.9%	86%	50.7%	60.9%	78.4%	74.6%	71.5%	74.9%
O=c1c2cc(F)ccc2sc2c(NCCCNCCO)nc3ccccc3c12	8.53% (active)	-44.3% (active)	69.5%	-33.1% (active)	44.8%	41.6%	65.3%	-24.1% (active)	91.2%	-79% (active)	-9.91% (active)	-53.3% (active)	53.8%	58.5%	6.22% (active)	25.2%	70.5%	-39.4% (active)	-94.1% (active)	28.1%
CCOC(=O)NCCc1ccccc1	118%	91.4%	110%	116%	115%	114%	98.3%	111%	100%	110%	118%	102%	78.7%	103%	108%	101%	111%	88.8%	93.9%	118%
COc1cccc(OC)c1C(=O)N[C@@H]1C(=O)N2[C@@H]1SC(C)(C)[C@@H]2C(=O)O	115%	110%	93.9%	102%	125%	109%	105%	108%	103%	97.9%	108%	98.9%	98.9%	107%	106%	86.3%	105%	109%	100%	105%
COc1ccc(OC)c(/C=C2\Oc3cc(OCCN4CCC(Cc5ccccc5)CC4)ccc3C2=O)c1	97.3%	20.7%	92.6%	82.9%	55.5%	85.1%	102%	87%	101%	77.2%	24.3%	21.4%	72.6%	98.8%	81.2%	78%	75.2%	92.8%	56.1%	89.5%
COc1cccc2c(=O)c3c(sc12)c(NCCCN)nc1ccccc13	33.1%	-7.71% (active)	90.9%	10.3%	61%	61.4%	72.8%	56.1%	94.1%	33.9%	28.9%	-29.3% (active)	58.2%	51%	39.5%	55.9%	85.9%	88.3%	-81.7% (active)	91.4%
COc1ccc(C(=O)C(C)C)c2ccccc12	104%	92.7%	115%	104%	109%	102%	103%	103%	128%	104%	99.6%	106%	115%	108%	110%	93.4%	109%	106%	96.4%	126%
O=c1[nH]c2c(ccc3cnccc32)c2c1CCC2	-9.29% (active)	14.6%	-59.2% (active)	2.78% (active)	-53.8% (active)	-17.7% (active)	-47.2% (active)	-59.7% (active)	6.08% (active)	-77% (active)	1.99% (active)	7.54% (active)	-33.4% (active)	3.98% (active)	5.85% (active)	0.402% (active)	-48.5% (active)	-81.3% (active)	0.937% (active)	-52.7% (active)
O=C1CN(CCN2CC(=O)N(Cc3ccccc3)C(=O)C2)CC(=O)N1Cc1ccccc1	117%	107%	103%	102%	108%	103%	109%	115%	98.4%	109%	113%	108%	88%	107%	100%	93.9%	100%	103%	96.3%	107%
COc1ccc2nc(NCCCNCCO)c3sc4ccc(F)cc4c(=O)c3c2c1	-49.7% (active)	-36.8% (active)	91.8%	-26.7% (active)	44.4%	47.2%	84.6%	-88.9% (active)	95.4%	-57.1% (active)	-47.9% (active)	-43.7% (active)	54.1%	61.5%	-33.2% (active)	38.9%	85%	65.7%	-97% (active)	68.9%
CC(C)C(=O)Nc1ccc(-c2nc(-c3cccc(OCCN4CCOCC4)c3)c(-c3ccnc(Br)c3)[nH]2)cc1	71.5%	2.82% (active)	33.6%	57.6%	-35.3% (active)	60.3%	-57.7% (active)	24.3%	56.6%	59.7%	20.1%	16.9%	-4.1% (active)	51.4%	25%	40.7%	45.8%	33.5%	27.7%	43.9%
